# In the library only some 7.6% were active in any assay of this set; here they are far more common.
# Giardia kill: kills Giardia lamblia; hit rate 0.15% among 340,000; Giardia lamblia trophozoite viability; activity change, % at 7.66 µM, hits read low; AID 540267; in the data active = activity change below about -80%; inconclusive = between about -30% and that limit;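 also: parasites exposed to compound for two days anaerobically before the ATP read; % is scaled to controls: 0 for no effect and ±100 for the full control effect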
#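 Killing of trophozoites was scored by loss of ATP luminescence after a 48 hrs anaerobic exposure to compounds at 37 deg C, using 100 cells per well.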
# VP16 counter: Gal4-VP16 reporter inhibition counter-screen; Drosophila S2 Gal4-VP16 UAS-luciferase, luminescence, 20 h; Potency, µM (doses to about 53.6 µM), for the others: at the top dose activity, negative = inhibition, hits mostly inhibitors; hit rate 3.5% among 310,000;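 also: Gal4-VP16 expression switched on by copper sulfate through the metallothionein promoter; potency is read from the fitted curve at half-maximal effect; % is scaled to controls: 0 for no effect and ±100 for the full control effect; nearly all actives have a fitted effect of over 50% in size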
# BRCA1 expr act: activators of BRCA1 expression; MCF7-BRCA1-FFLuc reporter, luminescence, 48 h; response scale: scaled: vehicle 0%, 10 µM genistein 100%; Potency, µM (doses to about 46.1 µM), for the others: at the top dose activation, usual class: activators; hit rate 1.1% among 380,000; also: potency is read from the fitted curve at half-maximal effect; nearly all actives have a fitted effect of over 80% in size
#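 First, MCF7-BRCA1-FFLuc cells (2000/well) attach for 2 h; next, compounds are pin-added and incubated 48 h at 37 °C; finally, luciferase reagent is added and luminescence read after 15 min.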
# RORg inh: blocks mouse ROR gamma transcriptional activity | P51450 | Drosophila S2 Gal4-RORgamma UAS-luciferase reporter, 20 h | Potency, µM (doses to about 53.6 µM), for the others: at the top dose activity change, negative = inhibition, hits mostly inhibitors | hit rate 5.4% among 310,000 | AID 2551; also: potency is read from the fitted curve at half-maximal effect; % is scaled to controls: 0 for no effect and ±100 for the full control effect; nearly all actives have a fitted effect of over 60% in size
# Target sequence (P51450 whole entry, looked up, the tested form may be a part): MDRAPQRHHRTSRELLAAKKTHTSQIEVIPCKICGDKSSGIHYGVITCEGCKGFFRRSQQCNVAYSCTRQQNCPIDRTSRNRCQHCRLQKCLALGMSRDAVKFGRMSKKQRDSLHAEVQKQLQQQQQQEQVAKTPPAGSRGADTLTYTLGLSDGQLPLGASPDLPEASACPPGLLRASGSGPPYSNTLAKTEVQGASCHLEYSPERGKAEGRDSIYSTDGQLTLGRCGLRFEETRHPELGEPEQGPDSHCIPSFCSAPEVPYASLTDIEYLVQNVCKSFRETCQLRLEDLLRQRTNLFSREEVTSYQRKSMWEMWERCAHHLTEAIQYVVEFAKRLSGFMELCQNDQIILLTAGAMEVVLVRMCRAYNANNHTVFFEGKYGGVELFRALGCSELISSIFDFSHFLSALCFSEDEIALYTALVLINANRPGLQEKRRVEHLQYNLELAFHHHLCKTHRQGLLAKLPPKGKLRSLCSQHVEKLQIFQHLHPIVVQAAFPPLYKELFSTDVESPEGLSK
#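 Schneider cells (Drosophila), stable Gal4 DBD–ROR gamma + UAS-luc; 1 hr cmpd preincubation; Cu2+ induction 700 uM final; 20 hr ambient; luminescence.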
# p53 reactivation: re-activators of mutant p53 | H1299 p53-A138V BP100-luciferase reporter, luminescence, 24 h | Potency, µM (top dose mostly 92.2 µM), for inactives: at the top dose activity change, positive = activation, most hits filed as activators | hit rate 0.063% among 320,000 | AID 504706; also: potency is read from the fitted curve at half-maximal effect; % of control where 0% means no effect; nearly all actives have a fitted effect of over 45% in size
#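 p53-null H1299 cells stably carrying temperature-sensitive p53-A138V and a BP100-luciferase reporter were pinned with compounds (4-point, 1:5 series) and held 24 hrs at 37 deg C. Luminescence was read 10 min after detection reagent.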
# ELG1 DNA repair: blocks ELG1-dependent DNA repair in HEK293T cells | HEK293T ELG1-luciferase reporter, luminescence, 16 h; DNA damage induced by 5-fluorouridine | Potency, µM (top dose mostly 46.1 µM), without a hit: at the top dose activity change, negative = inhibition, actives largely listed as inhibitors | hit rate 2.3% among 330,000 | AID 504467; also: potency is read from the fitted curve at half-maximal effect; % is scaled to controls: 0 for no effect and ±100 for the full control effect; nearly all actives have a fitted effect of over 55% in size
#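 Cells (2,000 per well) received 5-fluorouridine plus test compound or DMSO and were incubated 16 hr at 37 °C, 5% CO2. Luciferase activity was read by luminescence 30 min after ONE-Glo addition; signal suppression marked inhibition of damage-induced ELG1 function.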
# * = called active by the depositor; ? = inconclusive; nt = no result given; [ ] = dose if it differs, or a comment. Unless noted, calls follow the shape of the dose curve; as a rule, active = well fitted curve in the direction sought with a large enough effect; inconclusive = small, poorly fitted or top-dose-only effect, or another doubt; inactive = no such curve, though single readings can be large; an effect the other way counts as inactive or inconclusive.
SMILES,Giardia kill,VP16 counter,BRCA1 expr act,RORg inh,p53 reactivation,ELG1 DNA repair
COc1ccc(-n2c(COc3cccc(C)c3)n[nH]c2=S)cc1,17,5µM*,-18%,3.5µM*,nt,12%
N#Cc1c(-c2cccs2)cc(-c2cccnc2)nc1N,5,4%,-54%,-18%,-16%,-13%
Cc1cc(C(F)(F)F)nn1C(=O)c1cccnc1Cl,-10,-5%,-9%,-9%,1%,?
O=C(Nc1ccc(Cl)cn1)C1COc2ccccc2O1 (configuration not stated),9,?,-12%,4µM*,3%,7%
COc1ccc(-c2cc(=O)oc(-c3cccc(C)c3)n2)cc1,-6,-2%,-26%,1%,2%,7%
Cc1oc2c(c1C(=O)c1ccccc1)C(=O)C(=O)c1ccccc1-2,-1,3.2µM*,-92%,2.8µM*,-13%,?
Cc1cccc(NC(=S)N(CCCN2CCOCC2)C(C)c2cc3ccccc3o2)c1 (configuration not stated),9,-2%[10 µM],-12%,13µM*,3%,2%
Cc1ccccc1OCC(=O)NC(=S)Nc1ccc(N2CCCC2)cc1,-11,8.9µM*,-9%,8.9µM*,2%,-4%
N#Cc1ccc(C2=CC(=O)C[C@H](c3ccc4c(c3)OCO4)C2)cc1,6,nt,-2%,nt,?,?
S=C(NCc1ccc2c(c1)OCO2)NC1CCN(Cc2ccccc2)CC1,-3,?,-15%,?,2%,-28%
Cc1ccc(C(O)c2ncc(-c3ccccc3Cl)[nH]2)cc1F (configuration not stated),nt,nt,-6%,nt,nt,nt
COc1ccc(-c2nn(CCC(=O)O)cc2/C=C/C(=O)O)cc1[N+](=O)[O-],-12,0%,14%,0%,-1%,2%
CCCC[n+]1ccn(C2=C([O-])c3ccccc3C(=O)/C2=N\S(=O)(=O)c2ccc(Cl)cc2)c1,-2,?,-67%,1.6µM*,5%,?
S=C(Nc1ccc(Oc2ccccc2)cc1)NC1CCCCCC1,14,3.2µM*,-83%,1.8µM*,14%,-27%
Cc1ccc(C2=NNC(c3cccc(F)c3)S2)cc1 (configuration not stated),3,7.1µM*,?,6.3µM*,35%,?
Cc1cccc(C(=O)Oc2ccccc2/C=N/NC(=O)c2ccc(NC(=O)C(C)(C)C)cc2)c1,2,18%,-39%,-26%,-4%,?
Cc1ccccc1-c1cc2nc(NCc3ccncc3)n(C)c(=O)c2s1,nt,nt,44%,nt,nt,nt
CCN(CC)c1nc(=S)nc(NC(C)(C)C)[nH]1,0,3.2µM*,-41%,1.3µM*,7%,7%
CC(=O)Nc1ccc(-c2csc(Nc3cccc(C)n3)n2)cc1,3,7%,0%,?,13%,?
C=CCNC(=S)NNC(=O)C(CCCC)CC(C)(C)O (configuration not stated),-25,5.6µM*,-19%,2.8µM*,-9%,0%
O=C(CSc1nnc(COc2ccc(Cl)cc2)o1)Nc1ccc(N2CCOCC2)cc1,-3,nt,19%,nt,4%,-15%
CCOC(=O)c1cc(OC(=O)c2ccc(OC)cc2)n(-c2ccccc2)n1,nt,nt,46%,nt,nt,nt
c1ccc(-c2c(-c3ccccc3)n(Cc3ccco3)c3ncnc(NCCCn4ccnc4)c23)cc1,9,16µM*,-77%,-29%,-22%,?
CCN(CC)S(=O)(=O)c1cc(-c2nn(C)c(=O)c3ccccc23)ccc1C,4,8%,-53%,-6%,-7%,12%
Cc1cc(NC(=O)c2noc3c2CCc2ccccc2-3)no1,7,3%,64%,-17%,11%,?
SMILES,Giardia kill,VP16 counter,BRCA1 expr act,RORg inh,p53 reactivation,ELG1 DNA repair
Cn1c(/C(C#N)=C/c2ccc(O)cc2)nc2ccccc21,-28,-10%,11µM*,44%,6%,?
CCN(CC)c1nc(N(CC)CC)[nH]c(=O)n1,12,nt,-2%,nt,nt,nt
CCn1c(-c2csc(C(C)C)c2)n[nH]c1=S,2,13µM*,6%,2.5µM*,-2%,12%
CCc1ccc(NC(=O)C(C)OC(=O)c2ccc(-n3cnnn3)cc2)cc1 (configuration not stated),-21,nt,8%,nt,1%,24%
COc1ccc(N2CCN(Cc3nnnn3C3CCCCC3)CC2)cc1,9,5%,-16%,-29%,6%,-6%
CCCc1nnc(NC(=O)Nc2ccccc2OC)s1,-13,?,22µM*,?,?,?
Cc1ccc2[nH]c(=S)cc(C)c2c1,-13,?,7%,16µM*,-16%,8%
COc1cc(OC)c(/C=N/NC(=O)c2ccncc2)cc1Br,22,9%,-15%,1%,0%,5%
NS(=O)(=O)c1ccc(N/C=C\C(=O)c2ccc(F)cc2)cc1,7,?,1µM*,37%,7%,?
Cc1c(C(=O)Nc2cccc(Cl)c2)oc2ccc(S(=O)(=O)N3CCC4(CC3)OCCO4)cc12,-23,-1%,-72%,23%,-19%,9.2µM*
S=C(NCCc1ccccc1)Nc1ccc(N2CCCCC2)cc1,-6,?,-1%,7.9µM*,17%,13%
O=C1CSC(c2ccccc2)N1Nc1nc(N2CCOCC2)nc(N2CCOCC2)n1 (configuration not stated),11,-12%,0%,27%,-3%,6.5µM*
Cc1cc(/C=N/NC(N)=S)c(O)c(/C=N/NC(N)=S)c1,-13,0.45µM*,-57%,0.2µM*,4%,5%
C=CCOc1ccc(/C(CC)=N/O)cc1OC,-15,3%,37%,18%,3%,?
COCC1=C(C(=O)OC(C)OC(=O)OC(C)C)N2C(=O)[C@@H](NC(=O)/C(=N\OC)c3csc(N)n3)[C@H]2SC1 (some centres not stated),-5,nt,0%,nt,nt,nt
COC(=O)c1ccc(COC(=O)CCC(=O)c2cccs2)cc1,-14,25%,10µM*,-4%,?,?
COc1cc(OC)cc(-c2nnc(SCC(=O)N(Cc3ccccc3)C(C)(C)C)o2)c1,-3,5%,-66%,31%,-3%,23µM*
CCCOc1ccc(C(=O)NNC(=S)NC(C)=O)cc1,?,8%,-73%,2%,6%,3%
Cc1ccc(C#N)c(SCc2ccccc2F)n1,-7,9%,-4%,8%,-2%,?

# Assay outcomes from PubChem.
